# According to the supplement of paper PMC8728848:
# This is one part of a sample in which the strongest signals are shown more often than they occur.
# B1: Tap1 (Sordaria macrospora), Q50IV4 (protein)
# chain: MSHHHHHHHHYTLHLRLINDTSDTLTLVEQTSWWGKNTIWSQVRSTGVHVLSMAASGSSGMLRFQTSKGDFFAVAVGVHNYKRWCDVLVDTADEAPLTKLHPKYYDDKDAKYQALWAQASEFEAKSKSGKTVRIKFYQADGNVLRATVEYL
# Legend:
# Experiment in all cases: glycan array binding signal (z-score within array); higher = stronger binding
# Conditions in all cases: glycan notation: IUPAC condensed, linker removed
# [1] = target: Fuc(a1-2)Gal(b1-3)GalNAc
# Procedure, shortened: (§1)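 Columns mapping to the same glycan were averaged after glycan names were converted to IUPAC-condensed notation. The data come from 3228 arrays in the Consortium for Functional Glycomics database, limited to those with an available protein sequence. Binding is reported as a within-array Z-score averaged across arrays of one protein sequence and across linkers.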
# [2] = target: Fuc(a1-2)[Gal(a1-3)]Gal(b1-4)Glc
# Procedure, shortened: as §1
# [3] = target: Fuc(a1-2)[Gal(a1-3)]Gal(b1-4)GlcNAc(b1-2)Man(a1-3)[Fuc(a1-2)[Gal(a1-3)]Gal(b1-4)GlcNAc(b1-2)Man(a1-6)]Man(b1-4)GlcNAc(b1-4)GlcNAc
# Procedure, shortened: as §1
# [4] = target: Fuc(a1-2)[Gal(a1-4)]Gal(b1-4)GlcNAc
# Procedure, shortened: as §1
# [5] = target: Fuc(a1-2)[GalNAc(a1-3)]Gal(b1-3)GalNAc(a1-3)[Fuc(a1-2)]Gal(b1-4)GlcNAc
# Procedure, shortened: as §1
# [6] = target: Gal(a1-4)Gal(b1-3)GlcNAc(b1-2)Man(a1-3)[Gal(a1-4)Gal(b1-3)GlcNAc(b1-2)Man(a1-6)]Man(b1-4)GlcNAc(b1-4)GlcNAc
# Procedure, shortened: as §1
# [7] = target: Gal(a1-6)Glc
# Procedure, shortened: as §1
# [8] = target: Gal(b1-2)Gal
# Procedure, shortened: as §1
# [9] = target: Gal(b1-3)Gal(b1-4)GlcNAc(b1-2)Man(a1-3)[Gal(b1-3)Gal(b1-4)GlcNAc(b1-2)Man(a1-6)]Man(b1-4)GlcNAc(b1-4)GlcNAc
# Procedure, shortened: as §1
# [10] = target: Gal(b1-3)GalNAc
# Procedure, shortened: as §1
# [11] = target: Gal(b1-3)GlcNAc(b1-2)[Gal(b1-3)GlcNAc(b1-6)]Man(a1-6)[Gal(b1-3)GlcNAc(b1-2)Man(a1-3)]Man(b1-4)GlcNAc(b1-4)GlcNAc
# Procedure, shortened: as §1
# [12] = target: Gal(b1-3)GlcNAc(b1-3)Gal(b1-4)Glc
# Procedure, shortened: as §1
# [13] = target: Gal(b1-3)[Neu5Ac(a2-6)]GalNAc
# Procedure, shortened: as §1
# [14] = target: Gal(b1-3)[Neu5Ac(b2-6)]GalNAc
# Procedure, shortened: as §1
# [15] = target: Gal(b1-4)GlcNAc
# Procedure, shortened: as §1
# [16] = target: Gal(b1-4)GlcNAc(b1-3)Gal(b1-4)Glc
# Procedure, shortened: as §1
# [17] = target: Gal(b1-4)GlcNAc(b1-3)[Gal(b1-4)GlcNAc(b1-6)]Gal(b1-4)GlcNAc
# Procedure, shortened: as §1
# [18] = target: Gal(b1-4)GlcNAc(b1-6)Gal(b1-4)GlcNAc
# Procedure, shortened: as §1
# [19] = target: Gal3S(b1-3)GalNAc
# Procedure, shortened: as §1
# [20] = target: GlcNAc(a1-4)Gal(b1-4)GalNAc
# Procedure, shortened: as §1
# [21] = target: GlcNAc(a1-4)Gal(b1-4)GlcNAc(b1-3)Gal(b1-4)Glc
# Procedure, shortened: as §1
# [22] = target: GlcNAc(b1-2)Gal(b1-3)GalNAc
# Procedure, shortened: as §1
# [23] = target: GlcNAc(b1-3)Gal(b1-3)GalNAc
# Procedure, shortened: as §1
# [24] = target: GlcNAc(b1-3)GalNAc
# Procedure, shortened: as §1
# [25] = target: Kdn(a2-3)Gal(b1-3)GalNAc
# Procedure, shortened: as §1
# [26] = target: Neu5Ac(a2-3)Gal
# Procedure, shortened: as §1
# [27] = target: Neu5Ac(a2-3)Gal(b1-3)GalNAc
# Procedure, shortened: as §1
# [28] = target: Neu5Ac(a2-3)Gal(b1-3)GalNAc(b1-4)[Neu5Ac(a2-8)Neu5Ac(a2-3)]Gal(b1-4)Glc
# Procedure, shortened: as §1
# [29] = target: Neu5Ac(a2-3)Gal(b1-4)GlcNAc
# Procedure, shortened: as §1
# [30] = target: Neu5Ac(a2-3)Gal(b1-4)GlcNAc(b1-6)[Neu5Ac(a2-3)Gal(b1-3)]GalNAc
# Procedure, shortened: as §1
# [31] = target: Neu5Ac(a2-3)Gal(b1-4)[Fuc(a1-3)]GlcNAc(b1-3)Gal(b1-4)GlcNAc
# Procedure, shortened: as §1
# [32] = target: Neu5Ac(a2-3)GalNAc(b1-4)GlcNAc
# Procedure, shortened: as §1
# [33] = target: Neu5Ac(a2-6)Gal(b1-4)GlcNAc(b1-3)Gal(b1-4)[Fuc(a1-3)]GlcNAc(b1-3)Gal(b1-4)[Fuc(a1-3)]GlcNAc
# Procedure, shortened: as §1
# [34] = target: Neu5Gc(a2-3)Gal(b1-3)[Fuc(a1-4)]GlcNAc
# Procedure, shortened: as §1
binder,measurement,setting,value
B1,glycan array binding signal (z-score),[1],2.96
same,glycan array binding signal (z-score),[2],-0.234
same,glycan array binding signal (z-score),[3],-0.244
same,glycan array binding signal (z-score),[4],-0.242
same,glycan array binding signal (z-score),[5],-0.246
same,glycan array binding signal (z-score),[6],-0.221
same,glycan array binding signal (z-score),[7],-0.248
same,glycan array binding signal (z-score),[8],-0.207
same,glycan array binding signal (z-score),[9],-0.225
same,glycan array binding signal (z-score),[10],3.97
same,glycan array binding signal (z-score),[11],-0.179
same,glycan array binding signal (z-score),[12],-0.23
same,glycan array binding signal (z-score),[13],4.09
same,glycan array binding signal (z-score),[14],-0.25
same,glycan array binding signal (z-score),[15],-0.237
same,glycan array binding signal (z-score),[16],-0.235
same,glycan array binding signal (z-score),[17],-0.264
same,glycan array binding signal (z-score),[18],-0.224
same,glycan array binding signal (z-score),[19],5.01
same,glycan array binding signal (z-score),[20],0.868
same,glycan array binding signal (z-score),[21],-0.223
same,glycan array binding signal (z-score),[22],2.86
same,glycan array binding signal (z-score),[23],2.84
same,glycan array binding signal (z-score),[24],1.62
same,glycan array binding signal (z-score),[25],3.63
same,glycan array binding signal (z-score),[26],-0.232
same,glycan array binding signal (z-score),[27],4.27
same,glycan array binding signal (z-score),[28],-0.198
same,glycan array binding signal (z-score),[29],-0.251
same,glycan array binding signal (z-score),[30],1.16
same,glycan array binding signal (z-score),[31],-0.144
same,glycan array binding signal (z-score),[32],-0.247
same,glycan array binding signal (z-score),[33],-0.176
same,glycan array binding signal (z-score),[34],-0.24
